One experiment deals with Mel-DCC-11. Briefly: cell viability relative to DMSO control (fraction of DMSO control); higher = less cytotoxic, active = 0.5 or less. The following applies: 1 µM; 120 h. In short, it runs like this:
(§1)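 Three cell types were screened against 315 approved anti-cancer drugs from TargetMol, acoustically pre-spotted in 384-well plates at 1 µM in duplicate over 120 h: NHEM-hTERT immortalized melanocytes (2500/well), patient-derived Mel-DCC-11 and its resistant subline Mel-DCC-11-R (both 1500/well), all in 40 µl per well. The subline was tested alone and with 8 µM of its selecting drug. Viability, measured by luminescence, was normalised to vehicle controls and averaged across duplicates, with ATPlite 1step as the readout.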

A further experiment concerns NHEM-hTERT. Described as above. Conditions: 1 µM; 120 h. In short, it runs like this: as §1
A further experiment relates to Mel-DCC-11-R. The experiment is described as follows: cell viability relative to DMSO control (fraction of DMSO control); higher = less cytotoxic, active = 0.8 or less. Conditions: 1 µM, 120 h. In short, it runs like this: as §1

Unmarked numbers belong to inactive results.

As to `Cc1ccc(Nc2nccc(N(C)c3ccc4c(C)n(C)nc4c3)n2)cc1S(N)(=O)=O` [Pazopanib], the cell viability is 1.68 with Mel-DCC-11, 0.893 in the experiment on NHEM-hTERT, 1.07 in the experiment with Mel-DCC-11-R (vemurafenib co-treatment 0 µM) and 1.13 with Mel-DCC-11-R (vemurafenib co-treatment 8 µM).

Take `Nc1nc(=S)c2[nH]cnc2[nH]1` [Thioguanine]: the cell viability with Mel-DCC-11 is 0.703; in the experiment on NHEM-hTERT it was 1.06; in the experiment with Mel-DCC-11-R (vemurafenib co-treatment 0 µM), 1.31; in the experiment with Mel-DCC-11-R (vemurafenib co-treatment 8 µM) it was 0.933.

With `C=CC(=O)Nc1cc(Nc2nccc(-c3cn(C)c4ccccc34)n2)c(OC)cc1N(C)CCN(C)C` [Osimertinib], the cell viability with Mel-DCC-11 was 0.923; in the experiment with NHEM-hTERT it was 1.16; with Mel-DCC-11-R (vemurafenib co-treatment 0 µM) it was 1.06; in the experiment on Mel-DCC-11-R (vemurafenib co-treatment 8 µM), 0.884.

For `C=C1CC[C@H](O)C/C1=C/C=C1\CCC[C@]2(C)[C@@H]([C@H](C)/C=C/[C@H](C)C(C)C)CC[C@@H]12` [Vitamin D2], the cell viability with Mel-DCC-11 was 1.13; in the experiment with NHEM-hTERT it was 0.998; with Mel-DCC-11-R (vemurafenib co-treatment 0 µM) it was 1; in the experiment with Mel-DCC-11-R (vemurafenib co-treatment 8 µM), 1.16.

As to `CC(C)C[C@H](NC(=O)[C@H](CCc1ccccc1)NC(=O)CN1CCOCC1)C(=O)N[C@@H](Cc1ccccc1)C(=O)N[C@@H](CC(C)C)C(=O)[C@@]1(C)CO1` [Carfilzomib], the cell viability with Mel-DCC-11 is 0.0151 (active); in the experiment with NHEM-hTERT, 0.0167 (active); in the experiment on Mel-DCC-11-R (vemurafenib co-treatment 0 µM), 0.0186 (active); in the experiment on Mel-DCC-11-R (vemurafenib co-treatment 8 µM), 0.018 (active).

On to `CN1[C@@H]2CCC[C@H]1C[C@@H](NC(=O)c1nn(C)c3ccccc13)C2.Cl` [Granisetron hydrochloride], for which the cell viability is 1.15 in the experiment on Mel-DCC-11, 1.07 in the experiment on NHEM-hTERT, 0.924 with Mel-DCC-11-R (vemurafenib co-treatment 0 µM) and 1.07 in the experiment on Mel-DCC-11-R (vemurafenib co-treatment 8 µM).

For the compound `Nc1nc(F)nc2c1ncn2[C@@H]1O[C@H](COP(=O)(O)O)[C@@H](O)[C@@H]1O` [Fludarabine Phosphate], the cell viability is 1.49 in the experiment with Mel-DCC-11, 1.2 with NHEM-hTERT, 1.07 in the experiment with Mel-DCC-11-R (vemurafenib co-treatment 0 µM) and 1.16 in the experiment with Mel-DCC-11-R (vemurafenib co-treatment 8 µM).

Regarding `CC(=O)c1c(C)c2cnc(Nc3ccc(N4CCNCC4)cn3)nc2n(C2CCCC2)c1=O.O=S(=O)(O)CCO` [Palbociclib Isethionate], the cell viability in the experiment with Mel-DCC-11 is 0.742; with NHEM-hTERT, 1.03; in the experiment on Mel-DCC-11-R (vemurafenib co-treatment 0 µM), 1.6; in the experiment on Mel-DCC-11-R (vemurafenib co-treatment 8 µM), 1.19.

For `C[C@H](Nc1ncnc2nc[nH]c12)c1cc2cccc(Cl)c2c(=O)n1-c1ccccc1` [Duvelisib], the cell viability in the experiment on Mel-DCC-11 is 0.965; in the experiment on NHEM-hTERT, 0.912; with Mel-DCC-11-R (vemurafenib co-treatment 0 µM), 1.21; in the experiment with Mel-DCC-11-R (vemurafenib co-treatment 8 µM), 0.864.

In the case of `CC(=O)c1c(C)c2cnc(Nc3ccc(N4CCNCC4)cn3)nc2n(C2CCCC2)c1=O` [Palbociclib], the cell viability with Mel-DCC-11 was 0.763; with NHEM-hTERT, 0.993; in the experiment with Mel-DCC-11-R (vemurafenib co-treatment 0 µM) it was 1.76; in the experiment with Mel-DCC-11-R (vemurafenib co-treatment 8 µM) it was 1.15.

For `CO[C@@]12[C@H](COC(N)=O)C3=C(C(=O)C(C)=C(N)C3=O)N1C[C@@H]1N[C@@H]12` [Mitomycin C], the cell viability was 1.76 in the experiment with Mel-DCC-11, 0.685 in the experiment on NHEM-hTERT, 1.6 in the experiment on Mel-DCC-11-R (vemurafenib co-treatment 0 µM) and 0.859 with Mel-DCC-11-R (vemurafenib co-treatment 8 µM).

On to `Cc1ccc(NC(=O)c2ccc(CN3CCN(C)CC3)cc2)cc1Nc1nccc(-c2cccnc2)n1` [Imatinib], for which the cell viability in the experiment with Mel-DCC-11 is 1.15; with NHEM-hTERT, 1.24; in the experiment on Mel-DCC-11-R (vemurafenib co-treatment 0 µM), 0.978; with Mel-DCC-11-R (vemurafenib co-treatment 8 µM) it was 1.1.

`CC[C@@]1(O)C(=O)OCc2c1cc1n(c2=O)Cc2cc3cc(O)ccc3nc2-1` [10-Hydroxycamptothecin]: the cell viability is 0.203 (active) in the experiment on Mel-DCC-11, 0.731 in the experiment with NHEM-hTERT, 0.478 (active) in the experiment with Mel-DCC-11-R (vemurafenib co-treatment 0 µM) and 0.249 (active) with Mel-DCC-11-R (vemurafenib co-treatment 8 µM).

Take `Oc1ccc(/C=C/c2cc(O)cc(O)c2)cc1` [Resveratrol]: the cell viability with Mel-DCC-11 was 1.06; in the experiment with NHEM-hTERT, 1; in the experiment with Mel-DCC-11-R (vemurafenib co-treatment 0 µM), 0.914; with Mel-DCC-11-R (vemurafenib co-treatment 8 µM), 1.16.

On to `O=C(CCCCCCNC(=O)c1cnc(N(c2ccccc2)c2ccccc2)nc1)NO` [Rocilinostat], for which the cell viability in the experiment on Mel-DCC-11 was 0.614; with NHEM-hTERT it was 0.847; in the experiment on Mel-DCC-11-R (vemurafenib co-treatment 0 µM), 0.681 (active); in the experiment with Mel-DCC-11-R (vemurafenib co-treatment 8 µM), 0.644 (active).

Regarding `COc1c(OCCCN2CCOCC2)ccc2c1N=C(NC(=O)c1cnc(N)nc1)N1CCN=C21` [Copanlisib], the cell viability was 0.966 in the experiment on Mel-DCC-11, 0.829 in the experiment on NHEM-hTERT, 0.671 (active) in the experiment with Mel-DCC-11-R (vemurafenib co-treatment 0 µM) and 0.254 (active) in the experiment on Mel-DCC-11-R (vemurafenib co-treatment 8 µM).

The values above are taken from the supplement of paper PMC12808144.
